Assay results as given in PubChem BioAssay AID651871 (Sanford-Burnham Center for Chemical Genomics, 2012).
Values joined by “and” are separate entries in the source; they are usually repeats but may differ in a detail not shown here. Equal entries are not always repeated.

System: HL-1
Assay: protection of cardiomyocytes from stress damage, SAR follow-up, cell-based, panel, H9c2 and HL-1, ATP luminescence, set 2 (AID 651871);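 also: cells exposed to stressor for 2 h before ATP readout; reference of the scale not given here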
Conditions: H9c2/HL-1 cardiomyocytes, 2-deoxyglucose stress, with 2-deoxyglucose
[1] = run 15, at 79 µM (top of the series)

SMILES | activity (protection/inhibition) [1] [%] | activity (protection/inhibition) (run 15, at 19.8 µM (top of the series))
CCOC(=O)c1cccc(NC(=O)CNC(=O)c2cc(-c3cc(OC)c(OC)c(OC)c3)nc3ccccc23)c1 | 87.5 | 
COc1ccc2nc(-c3cc(OC)c(OC)c(OC)c3)cc(C(=O)NCC(=O)Nc3ccc(C(C)=O)cc3)c2c1 | 56 | 
COc1ccc2c(c1OC)C(=O)N1c3ccccc3C(=O)N(Cc3cccc(Cl)c3Cl)C21 (centres undefined) | -12.5 | 69.2% and 28.8%
